The nature of assay [1]: NCATS anti-infectives library activity on HEK293 viability as a counter-qHTS vs the C. elegans viability qHTS (AID 1745854). Further: potency means the concentration at half of the fitted maximal effect. The essentials:
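HEK293 cells, 1500 per well, exposed 24 hr at 37C in 5% CO2 to compounds in a 1:5 titration, up to 41.7 uM final. Viability read as CellTiter-Glo luminescence after 10 min at room temperature.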

Assay [2] deals with Glutathione peroxidase 1 (Homo sapiens) (UniProt P07203). The assay is described as follows: Primary qHTS Assay for Inhibitors of Recombinant Selenoprotein Glutathione Peroxidase 1 (GPX1) (AID 1845191). Further: nearly all actives have a fitted effect of over 65% in size. The essentials:
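10 nM GPX1 + cpd, 30 min RT; start w/ 1 mM GSH, 0.5 mM cumene hydroperoxide, 0.5 mM NADPH, 100 nM GR, 0.01% BSA; buffer 50 mM Tris-HCl pH 7.5, 2 mM EDTA, 150 mM NaCl; Fl 340/450, 0 & 15 min.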
Background: qHTS replaces the single test concentration by a dilution series.

The target of assay [3] is Phospholipid hydroperoxide glutathione peroxidase GPX4 (Homo sapiens) (UniProt P36969). The assay is described as follows: Primary qHTS Assay for Inhibitors of Recombinant Selenoprotein Glutathione Peroxidase 4 (GPX4) (AID 1845192). Further: nearly all actives have a fitted effect of over 65% in size. On activity change, negative = inhibition: on the % scale 0 is the no-effect control and ±100 the full control effect. The gist of the method:
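NADPH consumption, followed by fluorescence at 340/450 nm between 0 and 15 min, reports GPX4 activity via coupled glutathione reductase (100 nM). Enzyme 200 nM was pre-exposed to compound 30 min; 0.5 mM cumene hydroperoxide and 1 mM GSH served as substrates.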

The target of assay [4] is Metallo-beta-lactamase type 2 (Klebsiella pneumoniae) (UniProt C7C422). The assay is described as follows: qHTS to identify inhibitors of the New Delhi Metallo-beta-lactamase (NDM): assay validation screen against the NCATS LOPAC Collection (AID 1794843).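 Further: nitrocefin turnover by NDM-1 measured as 485 nm absorbance at plateau; on the % scale 0 is the no-effect control and ±100 the full control effect.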 The essentials:
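NDM-1 at 2 nM final in 50 mM HEPES pH 7.0 with 1 uM ZnSO4 and 0.01% Tween20 was preincubated with library compounds in DMSO. Nitrocefin (50 uM stock) was then added, and absorbance at 485 nm was read at the kinetic plateau.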

The nature of assay [5]: NCATS anti-infectives library activity on the primary C. elegans qHTS viability assay (AID 1745855; calls by dose curve). As to conditions: C. elegans worm area imaging, day 7; at 41.8 µM (top of the series). The gist of the method: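 Viability is taken from GFP fluorescence of PE254-GFP-FLuc C. elegans imaged by laser cytometry over 7 days. Ten L1 worms per well grow at 21 °C on TOP10 E. coli capsules with titrated compound; levamisole marks toxicity.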

Assay [6] concerns the target Luciferin 4-monooxygenase (Photinus pyralis) (UniProt P08659). The assay is described as follows: Primary firefly luciferase (FLuc) qHTS assay for identification of artifact compounds. (AID 1845220). Further: nearly all actives have a fitted effect of over 60% in size.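 On activity change, negative = inhibition: plate controls were DMSO vehicle for no effect and no enzyme for full effect.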 As to conditions: outcome: dose series up to 54.1 µM. The gist of the method: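 Compounds sat 15 min at room temperature with 10 uM luciferin and 10 uM ATP (pH 7.6 Tris acetate). Firefly luciferase (10 nM final) was then added, and luminescence was read 5 min later. Data normalized to no-enzyme and DMSO controls were Hill-fitted.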

Assay [7] can be described thus: Viability counterscreen for antagonist of constitutive androstane receptor (CAR) against the NCATS DSHEA and TCM libraries (AID 1794837).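 Further: compound exposure lasted 24 h before viability reading; 0% is about no effect.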 The gist of the method: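 Counterscreen performed in a 1536-well qHTS format using HepG2-CYP2B6-hCAR cells; samples titrated in the presence of 48 uM CITCO, with viability measured fluorometrically (405/540 nm) after 24 h.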
In general terms: A counterscreen serves to expose hits that act by an unwanted route or on another target.

Assay [8] is described as follows: Viability counterscreen for agonist of constitutive androstane receptor (CAR) against the NCATS DSHEA and TCM libraries (AID 1794838). Further: 0% is about no effect. The gist of the method:
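Multiplexed counterscreen: after 24 h compound exposure with 0.75 uM PK11195, HepG2-CYP2B6-hCAR viability was quantified fluorimetrically (CellTiter-Fluor, 405/540 nm) prior to the ONE-Glo luciferase read.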

Assay [9] addresses Nuclear receptor subfamily 1 group I member 3 (Homo sapiens) (UniProt Q14994). The assay is described as follows: Primary qHTS for agonist of constitutive androstane receptor (CAR) against the NCATS DSHEA and TCM libraries (AID 1794839).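 Further: HepG2 cells expressing human CAR with a CYP2B6 reporter plus PK11195 antagonist; luciferase reporter luminescence read with ONE-Glo; 0% is about no effect.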 The gist of the method:
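Concentration–response screen in HepG2-CYP2B6-hCAR cells under 0.75 µM PK11195; 24 h exposure; luminescent reporter signal with multiplexed fluorescent viability.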

The nature of assay [10]: HepG2 viability counterscreen (readout 2: ATP content) against the NCATS DSHEA and TCM libraries (AID 1794840).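 Further: HepG2 cells exposed to substances for about 24 h; 0% is about no effect.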 The gist of the method: (§1)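 After HepG2 cells attach for ~4 h, substances are added and incubated ~24 h at 37C, 5% CO2. GF-AFC fluorescence then CellTiter-Glo luminescence give protease and ATP readouts.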
Assay [11] in a line: HepG2 viability counterscreen (readout 1: protease activity) against the NCATS DSHEA and TCM libraries (AID 1794841).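 Further: cells exposed to compounds for about 24 h before the protease read; 0% is about no effect.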 The essentials: as §1
Assay [12] concerns the target Catechol O-methyltransferase (Homo sapiens) (UniProt P21964). The assay is described as follows: Confirmatory Screen for Target Class Profiling of Small Molecule Inhibitors of Methyltransferases (AID 1745852). On activity change, negative = inhibition: on the % scale 0 is the no-effect control and ±100 the full control effect. As to conditions: MTase-Glo luminescence, SAH detection, recombinant enzyme; measured here: COMT max response; stronger effect = lower value.
The target in assay [13] is Guanidinoacetate N-methyltransferase (Homo sapiens) (UniProt Q14353). The assay is described as above. The note with it: MTase-Glo luminescence, SAH detection, recombinant enzyme; activity change, negative = inhibition: at 57.3 µM (top of the series).
The target of assay [14] is Nicotinamide N-methyltransferase (Homo sapiens) (UniProt P40261). Described as above. As to conditions: MTase-Glo luminescence, SAH detection, recombinant enzyme; measured here: NNMT max response; stronger effect = lower value.
Assay [15] has as its target Phenylethanolamine N-methyltransferase (Homo sapiens) (UniProt P11086). The description is as above. As to conditions: MTase-Glo luminescence, SAH detection, recombinant enzyme; measured here: PNMT max response; stronger effect = lower value.
A short description of assay [16]: Primary fluorescence-based thiol-reactive (MSTI) qHTS assay for identification of artifact compounds. (AID 1845221).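 Further: thiol-reactive compounds lower the probe fluorescence signal; nearly all actives have a fitted effect of over 65% in size.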 The gist of the method: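 Thiol-reactive compounds detected by quenching of 4 uM MSTI fluorescence (525/598 nm) after 1 h room-temperature dark incubation in PBS pH 7.4, 2% DMSO. qHTS titration; percent inhibition Hill-fitted against Acetyl-MSTI/MSTI controls.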

Records with an inconclusive call do not appear. Active and inactive are the calls of the source. Unless noted, the call rests on the fitted dose curve; in most records, active means well fitted curve in the direction sought with a large enough effect; inconclusive means small, poorly fitted or top-dose-only effect, or another doubt; inactive means no such curve, though single readings can be large; an effect the other way counts as inactive or inconclusive.

Chain of Metallo-beta-lactamase type 2 (Klebsiella pneumoniae) (C7C422 whole entry, looked up): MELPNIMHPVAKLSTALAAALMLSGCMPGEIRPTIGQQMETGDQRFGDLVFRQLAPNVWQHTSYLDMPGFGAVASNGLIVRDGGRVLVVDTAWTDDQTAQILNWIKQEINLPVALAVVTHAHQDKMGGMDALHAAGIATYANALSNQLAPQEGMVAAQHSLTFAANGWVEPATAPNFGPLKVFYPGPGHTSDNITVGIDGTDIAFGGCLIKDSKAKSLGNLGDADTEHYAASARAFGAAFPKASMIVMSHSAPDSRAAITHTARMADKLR
Chain of Glutathione peroxidase 1 (Homo sapiens) (P07203 whole entry, looked up): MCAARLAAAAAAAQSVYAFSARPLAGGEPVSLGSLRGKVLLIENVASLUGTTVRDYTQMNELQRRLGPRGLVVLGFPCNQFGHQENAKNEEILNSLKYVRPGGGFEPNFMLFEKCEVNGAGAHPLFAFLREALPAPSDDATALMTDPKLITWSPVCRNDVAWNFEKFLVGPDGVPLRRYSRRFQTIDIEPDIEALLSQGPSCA
Chain of Phospholipid hydroperoxide glutathione peroxidase GPX4 (Homo sapiens) (P36969 whole entry, looked up): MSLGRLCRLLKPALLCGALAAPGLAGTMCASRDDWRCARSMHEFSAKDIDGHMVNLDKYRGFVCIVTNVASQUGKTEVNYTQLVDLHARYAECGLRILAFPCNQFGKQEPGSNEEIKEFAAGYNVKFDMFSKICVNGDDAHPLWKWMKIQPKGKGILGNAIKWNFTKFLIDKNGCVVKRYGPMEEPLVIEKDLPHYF
Chain of Nicotinamide N-methyltransferase (Homo sapiens) (P40261 whole entry, looked up): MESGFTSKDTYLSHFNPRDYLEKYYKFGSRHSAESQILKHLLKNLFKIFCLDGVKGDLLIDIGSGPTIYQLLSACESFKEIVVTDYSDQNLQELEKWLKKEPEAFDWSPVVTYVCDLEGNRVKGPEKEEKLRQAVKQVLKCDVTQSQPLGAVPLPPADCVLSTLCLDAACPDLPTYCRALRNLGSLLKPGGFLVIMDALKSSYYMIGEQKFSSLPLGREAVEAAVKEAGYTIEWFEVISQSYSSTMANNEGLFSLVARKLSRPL
Chain of Phenylethanolamine N-methyltransferase (Homo sapiens) (P11086 whole entry, looked up): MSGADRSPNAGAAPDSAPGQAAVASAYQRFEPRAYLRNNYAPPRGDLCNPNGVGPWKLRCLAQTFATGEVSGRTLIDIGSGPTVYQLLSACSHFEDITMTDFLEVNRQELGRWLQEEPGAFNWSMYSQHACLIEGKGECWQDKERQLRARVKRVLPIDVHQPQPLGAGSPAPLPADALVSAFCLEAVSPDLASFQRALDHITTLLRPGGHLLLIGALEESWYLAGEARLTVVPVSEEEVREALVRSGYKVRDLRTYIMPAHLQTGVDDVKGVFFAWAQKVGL
Chain of Catechol O-methyltransferase (Homo sapiens) (P21964 whole entry, looked up): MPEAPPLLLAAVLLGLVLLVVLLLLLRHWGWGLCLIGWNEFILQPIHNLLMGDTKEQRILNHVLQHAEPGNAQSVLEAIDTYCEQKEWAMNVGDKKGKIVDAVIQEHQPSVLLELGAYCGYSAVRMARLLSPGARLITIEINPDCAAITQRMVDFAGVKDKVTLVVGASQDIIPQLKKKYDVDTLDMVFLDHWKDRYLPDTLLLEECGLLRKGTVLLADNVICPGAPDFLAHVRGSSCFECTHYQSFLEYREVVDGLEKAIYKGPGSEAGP
Chain of Nuclear receptor subfamily 1 group I member 3 (Homo sapiens) (Q14994 whole entry, looked up): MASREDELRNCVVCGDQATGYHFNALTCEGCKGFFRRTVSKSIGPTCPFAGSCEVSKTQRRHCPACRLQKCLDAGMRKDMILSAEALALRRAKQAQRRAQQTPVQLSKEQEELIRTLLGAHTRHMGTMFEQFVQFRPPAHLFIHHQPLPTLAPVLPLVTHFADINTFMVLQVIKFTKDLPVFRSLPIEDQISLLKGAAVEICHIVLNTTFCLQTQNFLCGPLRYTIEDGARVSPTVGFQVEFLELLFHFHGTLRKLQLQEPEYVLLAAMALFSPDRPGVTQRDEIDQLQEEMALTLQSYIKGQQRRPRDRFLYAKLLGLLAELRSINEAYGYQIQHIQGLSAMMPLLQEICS

For the compound `CC(C)Cn1cnc2c(N)nc3ccccc3c21`, the Potency entry in assay [1], in assay [2] and in assay [3] was “inactive” each time.

`CC(C)(Sc1cc(C(C)(C)C)c(O)c(C(C)(C)C)c1)Sc1cc(C(C)(C)C)c(O)c(C(C)(C)C)c1`: the Potency entry in assay [1], in [2] and in assay [3] was “inactive” each time.

Consider `NC(=O)c1cccc(N)c1`, for which the Potency entry in [1], in assay [2] and in assay [3] was “inactive” each time. In addition, in assay [4], the outcome is “inactive”.

As for `Clc1ccccc1CN1CCc2sccc2C1`, the Potency result in [1], in assay [2] and in [3] was “inactive” each time.

For the compound `Nc1nc(=S)c2[nH]cnc2[nH]1`, the Potency in assay [1] is 3.55 µM (active). Moreover, the Potency entry in [2] and in assay [3] was “inactive” throughout.

For the compound `COc1ccccc1OCC(O)COC(N)=O` (stereo not given), the Potency entry in assay [1], in assay [2] and in assay [3] was “inactive” in each case. The outcome in assay [5] is “inactive”.

Take `Cc1ccnc2c1NC(=O)c1cccnc1N2C1CC1`: the Potency entry in [1], in assay [2] and in [3] was “inactive” in each case.

For `Cc1nnc(C(=O)NC(C)(C)c2nc(C(=O)NCc3ccc(F)cc3)c(O)c(=O)n2C)o1`, the Potency entry in assay [1], in [2] and in assay [3] was “inactive” in each case. Also, the outcome in assay [6] is “inactive”.

For the compound `CCN(CC)CC#CCOC(=O)C(O)(c1ccccc1)C1CCCCC1` (stereo not given), in assay [4], the outcome was “inactive”. Also, the Potency result in assay [2] and in assay [3] was “inactive” in each case.

As to `Nc1nc(N)c2nc(CNc3ccc(C(=O)NC(CCC(=O)O)C(=O)O)cc3)cnc2n1` (stereo not given), the outcome in [4] was “inactive”. For the same compound, the Potency entry in assay [2] and in assay [3] was “inactive” throughout.

Consider `CC(C)NCC(O)c1ccc(NS(C)(=O)=O)cc1` (stereo not given), for which the outcome in assay [4] was “inactive”. Moreover, the Potency result in assay [2] and in assay [3] was “inactive” each time.

For the compound `NNC(=O)c1ccncc1`, the outcome in assay [7], in assay [8], in [9], in [10] and in [11] was “inactive” throughout. Besides, the Potency entry in [2] and in assay [3] was “inactive” throughout.

Turning to `Cc1oc(=O)oc1CN1CCN(c2cc3c(cc2F)c(=O)c(C(=O)O)c2n3C(C)S2)CC1` (stereo not given), the Potency result in assay [1], in assay [2] and in assay [3] was “inactive” each time.

`O=C(O)C1CCCN(CCC=C(c2ccccc2)c2ccccc2)C1` (stereo not given): the outcome in assay [4] was “inactive”. Besides, the Potency result in [2] and in assay [3] was “inactive” in each case.

For the compound `NC1(c2ccc(-c3nc4ccn5c(=O)[nH]nc5c4cc3-c3ccccc3)cc2)CCC1`, the results for the activity in [12], in assay [14] and in assay [15] were -9.12%, -25.8% and -8.08%, respectively. In assay [13], the activity change, negative = inhibition is -8.7%. The Potency entry in assay [2], in assay [3] and in [16] was “inactive” in each case. In addition, in assay [6], the outcome was “inactive”.

As to `COc1cc2c(Nc3ccc(Br)cc3F)ncnc2cc1OCC1CCN(C)CC1`, the activity in assay [12] was -17.2%; in [14], -14.2%; in assay [15] it was -14.3%. Also, the activity change, negative = inhibition in assay [13] is -2.94%. Besides, the Potency result in assay [2], in [3] and in [16] was “inactive” each time. In addition, the outcome in assay [6] was “inactive”.

Source of the values: PubChem BioAssay (NCATS).
